Screens deposited in PubChem by National Center for Advancing Translational Sciences (NCATS).
In the library only some 9.3% were active in any assay of this set; here they are far more common.
FMDV antiviral: foot and mouth disease virus antiviral activity. FMDV antiviral cell-based qHTS. Potency, µM (series often up to 57.9 µM), for inactives: at the top dose activity change, negative = inhibition, hits mostly inhibitors. 410,000 tested, 1.2% active. AID 1159524; calls by dose curve; tested in HEK293T cells; further: read-out not given here; potency means the concentration at half of the fitted maximal effect; nearly all actives have a fitted effect of over 45% in size
Vaccinia Venus: inhibitors of vaccinia virus (Venus reporter); Vaccinia virus Venus reporter expression, fluorescence; 330,000 tested, 0.46% active; Potency, µM (titrated, usually from 36.5 µM), for the others: top-dose activity change, negative = inhibition, usual class: inhibitors; calls by dose curve; tested in A549 cells; further: potency means the concentration at half of the fitted maximal effect; nearly all actives have a fitted effect of over 30% in size
HCV inhibitor: inhibitors of hepatitis C virus infection; Huh7.5.1 HCVcc-Cre infection, luciferase reporter, 44 h; Potency, µM (highest dose often 41.8 µM), without a hit: at the highest dose activity change, negative = inhibition, hits mostly inhibitors; 340,000 tested, 3.4% active; AID 651820; further: potency means the concentration at half of the fitted maximal effect
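Luciferase read-out (15 sec integration) after a 15 min room-temperature substrate step quantifies HCVcc-Cre infection. Cells, 1,000 per well, had compound added 4 h post-plating, then virus at ~0.5 moi, and were cultured 44 h.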
VACV mCherry inh: vaccinia inhibition (mCherry reporter); Vaccinia virus mCherry reporter infection, fluorescence; Potency, µM (series often up to 36.5 µM), for the others: at the highest dose activity change, negative = inhibition, most hits filed as inhibitors; 310,000 tested, 0.63% active; calls by dose curve; tested in A549 cells; further: potency means the concentration at half of the fitted maximal effect; nearly all actives have a fitted effect of over 35% in size
HCMV antiviral: inhibitors of human cytomegalovirus. HFF cells, HCMV-luciferase reporter, 72 h; stronger effect = lower value. AID 1259415. 410,000 tested, 4.5% active. activity change, negative = inhibition, % at 57.5 µM; in the data active means activity change below about -60%; inconclusive means no clear call, values can overlap the other calls; inactive means above about -39%
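Human foreskin fibroblasts infected with luciferase-reporter HCMV at MOI 1 PFU/cell, compounds at two doses. Luciferase measured 72 h post infection; normalized to buffer-only basal and Salinomycin (10uM) controls.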
Sm TGR block: inhibitors of Schistosoma mansoni thioredoxin glutathione reductase | Q962Y6 | Potency, µM (titrated, usually from 114 µM), for inactives: at the top dose activity change, negative = inhibition, hits mostly inhibitors | purified TGR, DTNB reduction, TNB absorbance 405 nm | AID 485364 | 360,000 tested, 3% active; further: potency means the concentration at half of the fitted maximal effect; nearly all actives have a fitted effect of over 60% in size
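TGR 20 nM + NADPH 100 uM (dispensed conc.), cpd preinc 15 min RT; start with NADPH (500 uM addition) then DTNB (15 mM addition). Kinetic TNB absorbance, 405 nm filter. Four-parameter Hill fit across titration.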
Starred values were filed as active, the others as inactive; i = inactive; ? = inconclusive; nt = no result given; ! = a repeat was not active; [ ] = remark or other dose. Unless noted, the call rests on the fitted dose curve; in most records, active means well fitted curve in the direction sought with a large enough effect; inconclusive means small, poorly fitted or top-dose-only effect, or another doubt; inactive means no such curve, though single readings can be large; an effect the other way counts as inactive or inconclusive. On the % scale 0 is the no-effect control and ±100 the full control effect.

SMILES	FMDV antiviral	Vaccinia Venus	HCV inhibitor	VACV mCherry inh	HCMV antiviral	Sm TGR block
COc1ccc2[nH]c(=O)c(CN(C(=O)COc3ccccc3)C(C)C)cc2c1	-30%	-13%	20%	nt	-13	5%
CCC(C)(C)n1nnnc1C(c1ccc(O)c(OC)c1)N1CCc2ccccc2C1 (stereo not given)	-4%	nt	17%	nt	-17	0.25µM*
c1ccc(Cc2nnc(Sc3ccccc3)c3ccccc23)cc1	?	-23%	?	-15%	-88*	-7%
N#CC(C(=O)C1CCCCC1)c1nc2ccccc2[nH]1 (stereo not given)	nt	-28%	10µM*	-28%	-99*	4%
CCOC(=O)C1CCN(Cc2c(F)cccc2Cl)CC1	8%	-8%	4%	0%	42	6%
O=C1NC(=Nc2cccc(O)c2)S/C1=C\c1cccnc1	20%	-16%	2%	-10%	?	8.9µM*
COc1cccc(CNc2nc(NCC3CC3)nc3ccsc23)c1	-1%	-20%	nt	i	-71*	nt
CC(C)(C)c1nnc(N/N=C/c2ccccc2O)n(N)c1=O	1%	?	?	2.8µM*	-102*	-20%
CC(C)(C)OC(=O)NCC12C=CC(O1)C1C(=O)N(Cc3ccccc3)C(=O)C12 (stereo not given)	?	-16%	22%	nt	-25	8.9µM*
Cc1nnc(N(CCC#N)CCC#N)s1	-16%	-8%	24%	-11%[1.46 µM]	-72*	2%
O=C(CN(C(=O)CCC(=O)Nc1nccs1)c1ccc2c(c1)OCO2)NCC1CCCO1 (stereo not given)	-12%	-6%	13%	nt	34	1%
O=C(CCC(=O)N1CCOc2ccc(Cl)cc21)NCCCN1CCC(Cc2ccccc2)CC1	-17%	-20%	?	11%	-75*	-1%
COc1ccc(-c2cc(C(=O)N3CCN(c4ccccc4)CC3)c3ccccc3n2)cc1OC	-8%	5%	?	nt	133	-1%
CNCCCOc1ccc(C(C)(C)c2ccccc2)cc1	nt	nt	nt	nt	nt	-19%
CC(C)(C)c1ccc(-n2nc(C#N)c(Cl)cc2=O)cc1	13µM*	10µM*	?	?	-101*	8.9µM*
CC(C)c1onc(C(=O)N2CCC(C(N)=O)CC2)c1[N+](=O)[O-]	-14%	nt	8%	nt	-10	-19%
CSCCC(c1nnnn1C1CCCCC1)N1CCC(n2c(=O)[nH]c3ccccc32)CC1 (stereo not given)	?	-7%	nt	-5%	-93*	nt
CC(=O)N1CCCc2cc(S(=O)(=O)N3CCCC(C(=O)N4CCN(c5ccccc5F)CC4)C3)ccc21 (stereo not given)	16µM*	-29%	nt	?	?	0%
CCOc1ccc(/C=C(\C#N)C(=O)Nc2sc3c(c2C(=O)OC)C(C(=O)OC)CC3)cc1OC (stereo not given)	-15%	-3%	nt	-4%	9	2%
Cc1ccc(NC(=O)Cc2ccc(NC(=O)N3CCCCc4ccccc43)cc2)cc1Cl	-16%	-17%	nt	-15%	-3	0%
COCC(N)(c1ccccc1)c1nc2ccccc2n1C (stereo not given)	6%	nt	11%	nt	24	4%
CN(Cc1ccccc1)C(=O)c1cccc(NC(=O)Cc2ccc(NC(=O)C3CCCN(C(=O)CCc4ccccc4)C3)cc2)c1 (stereo not given)	?	-9%	-18%[8.37 µM]	-17%	-2	nt
O=C(c1ccco1)N1CCN(C(=O)c2sccc2-c2ccccc2)CC1	1%	nt	-16%	nt	-25	40µM*
CCOc1ncccc1C(=O)N1CCN(C(c2ccccc2)c2ccccc2)CC1	?	-8%	11µM*	-4%	-29	-16%
C=CCN(c1ccccc1)S(=O)(=O)c1ccc2[nH]cc(C(=O)NCCOC)c(=O)c2c1	-23%	nt	?	nt	-9	-21%
SMILES	FMDV antiviral	Vaccinia Venus	HCV inhibitor	VACV mCherry inh	HCMV antiviral	Sm TGR block
COc1ccccc1-c1cc(C(F)(F)F)nc(S(C)(=O)=O)n1	32µM*	nt	?	nt	-104*	28µM*
Cc1cc(C)c(C#N)c(SCCN2CCCCC2)n1	-15%	4%	-24%	i	-96*	1%
Cc1ccc(C(=O)Nc2cc(Cl)ccc2-n2cncn2)s1	66%	-7%	?	i	-18	-3%
COc1ccccc1CNC(=O)c1cccc(S(=O)(=O)N2CCN(c3ccc(F)cc3)CC2)c1	-17%	nt	11µM*	nt	-21	-2%
O=C(NCC(F)(F)F)[C@H]1O[C@@H](n2ccc(=O)[nH]c2=O)[C@H](O)[C@@H]1O	-11%	-3%	nt	-8%	-6	nt
COc1cc(/C=C/C(=O)c2ccc(NS(=O)(=O)c3ccc(C)cc3)cc2)cc(OC)c1O	-18%	222%	?	?	-101*	-18%
CCCCN(CC)C(=O)CSc1nc2n[nH]c(C)c2c(=N)n1-c1cccc(C)c1	?	?	11µM*	?	?	-10%
CCOC(=O)c1sc(NC(=O)CSc2nnc(-c3ccco3)n2CC)c(C(=O)OCC)c1C	nt	0%	10µM*!	i	49	20µM*
O=C(Nc1nonc1NC(=O)c1cccs1)c1cccs1	?	?	4µM*	?	-93*	1%
CN1CCc2c(sc(NC(=O)c3ccc(S(=O)(=O)N4CCCCCC4)cc3)c2C(N)=O)C1	?	?	?	-7%	nt	-22%
CC1CCCCC1NC(=O)CCCN1C(=O)c2ccccc2C1=O (stereo not given)	11%	1%	9%	-10%	-20	nt
Cc1ccccc1OCC(=O)Nc1ccc2oc(-c3ccc(F)cc3)nc2c1	-29%	-29%	nt	-28%	5	-8%
Cc1ccc(-c2nc(CS(=O)CC(=O)NCCN(CC(C)C)CC(C)C)c(C)o2)cc1 (stereo not given)	-16%	nt	11µM*!	nt	9	?
CCCC[n+]1c(/C=C/c2c(OC)cc(OC)cc2OC)ccc2ccccc21	nt	126%	nt	10µM*	nt	nt
CCOCCSc1nc2c(c(-c3cccs3)c1C#N)CC/C2=C/c1cccs1	-6%	3%	?	-13%	-12	45µM*
CCCC1=C/C(=C/c2ccc(-c3ccccc3OC)o2)C(=O)O1	-11%	21%	14%	-14%	-33	22µM*
C=CCOc1ccc(/C=N\NC(N)=S)cc1	30%	nt	-10%	nt	1	-13%
CC(C)c1ccc(N2C(=NC(=O)C3CC3)SC3CS(=O)(=O)CC32)cc1 (stereo not given)	-1%	-7%	5%	-17%	-19	-16%
COc1ccc(Cl)cc1NC(=O)CN(C)S(=O)(=O)c1ccc(Br)s1	-16%	-2%	nt	-4%	-38	4%
CCOc1ccc2nc(NC(=O)Nc3ccccc3)sc2c1	1%	-12%	?	-11%	64	3%
